Several values for one entry are separate records, joined by “and”; a condition that tells them apart may be missing. Identical values can stand only once. Results filed as inconclusive are left out. Activity calls are given as the source filed them. Unless noted, the call rests on the fitted dose curve; in most records, active means well fitted curve in the direction sought with a large enough effect in the repeat runs; inconclusive means weak or mixed curves; inactive means no such curve, though single readings can be large; an effect the other way counts as inactive or inconclusive.
What was measured:
[1] = target: Acetylcholinesterase (Homo sapiens) (UniProt P22303); experiment: Acetylcholinesterase (AChE) small molecule antagonists: enzyme-based qHTS assay (AID 1347397; calls by dose curve; further: nearly all actives have a fitted effect of over 55% in size); conditions: Potency: AChE enzyme activity inhibition; outcome: AChE enzyme activity inhibition
Sequence of Acetylcholinesterase (Homo sapiens) (P22303 whole entry, looked up): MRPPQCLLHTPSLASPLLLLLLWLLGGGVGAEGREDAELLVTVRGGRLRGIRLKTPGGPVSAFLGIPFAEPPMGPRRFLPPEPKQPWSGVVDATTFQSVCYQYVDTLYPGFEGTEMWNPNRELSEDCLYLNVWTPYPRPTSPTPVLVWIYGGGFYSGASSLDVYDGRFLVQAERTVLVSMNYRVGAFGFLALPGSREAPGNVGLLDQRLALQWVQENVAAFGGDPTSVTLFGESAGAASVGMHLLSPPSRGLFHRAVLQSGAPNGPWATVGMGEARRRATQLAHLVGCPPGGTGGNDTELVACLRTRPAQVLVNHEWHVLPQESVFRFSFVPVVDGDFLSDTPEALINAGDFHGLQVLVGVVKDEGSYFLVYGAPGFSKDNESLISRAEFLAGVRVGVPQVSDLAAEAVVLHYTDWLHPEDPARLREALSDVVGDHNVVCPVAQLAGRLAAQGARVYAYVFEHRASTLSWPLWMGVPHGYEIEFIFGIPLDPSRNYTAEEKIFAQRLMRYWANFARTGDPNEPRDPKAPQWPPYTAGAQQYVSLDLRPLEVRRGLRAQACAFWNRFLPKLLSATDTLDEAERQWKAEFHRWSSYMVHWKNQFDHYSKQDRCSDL
Summary of the method: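 Absorbance-based detection of thiocholine with DTNB served as the read-out. Recombinant human AChE was exposed to compound for 30 min at RT before a 10 min RT incubation with acetylthiocholine.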

[2] = target: Acetylcholinesterase (Homo sapiens) (UniProt P22303); experiment: Acetylcholinesterase (AChE) small molecule antagonists: fluorescence cell-based qHTS assay (AID 1347398; calls by dose curve; further: nearly all actives have a fitted effect of over 50% in size); conditions: Potency: AChE activity; outcome: AChE activity
Summary of the method: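 Fluorimetric cell-based assay: intact SH-SY5Y cells, 30 min compound preincubation at 37 C, acetylthiocholine substrate with thiol probe Thiolite Green, 40 min RT development, fluorescence 490/520 nm.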

[3] = target: Acetylcholinesterase (Homo sapiens) (UniProt P22303); experiment: Acetylcholinesterase (AChE) small molecule antagonists: enzyme-based qHTS assay with human liver microsomes (AID 1347399; calls by dose curve; further: nearly all actives have a fitted effect of over 60% in size); conditions: Potency: qHTS inhibition; outcome: qHTS inhibition
Summary of the method: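 Recombinant human AChE (50 mU/mL in the enzyme mix) and human liver microsomes (0.25 mg/mL final) were preincubated with compound and NADPH (0.25 mg/mL final) for 30 min at 37 C. Acetylthiocholine/DTNB was then added; thiocholine was read colorimetrically after 10 min at room temperature.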

[4] = target: Cytochrome P450 2D6 (Homo sapiens) (UniProt P10635); experiment: Cytochrome P450 Family 2 Subfamily D Member 6 (CYP2D6) small molecule antagonists: luciferase reporter qHTS assay (AID 1671196); further: nearly all actives have a fitted effect of over 50% in size; further: potency means the concentration at half of the fitted maximal effect; on activity change, negative = inhibition: series mostly up to about 120 µM
Sequence of Cytochrome P450 2D6 (Homo sapiens) (P10635 whole entry, looked up): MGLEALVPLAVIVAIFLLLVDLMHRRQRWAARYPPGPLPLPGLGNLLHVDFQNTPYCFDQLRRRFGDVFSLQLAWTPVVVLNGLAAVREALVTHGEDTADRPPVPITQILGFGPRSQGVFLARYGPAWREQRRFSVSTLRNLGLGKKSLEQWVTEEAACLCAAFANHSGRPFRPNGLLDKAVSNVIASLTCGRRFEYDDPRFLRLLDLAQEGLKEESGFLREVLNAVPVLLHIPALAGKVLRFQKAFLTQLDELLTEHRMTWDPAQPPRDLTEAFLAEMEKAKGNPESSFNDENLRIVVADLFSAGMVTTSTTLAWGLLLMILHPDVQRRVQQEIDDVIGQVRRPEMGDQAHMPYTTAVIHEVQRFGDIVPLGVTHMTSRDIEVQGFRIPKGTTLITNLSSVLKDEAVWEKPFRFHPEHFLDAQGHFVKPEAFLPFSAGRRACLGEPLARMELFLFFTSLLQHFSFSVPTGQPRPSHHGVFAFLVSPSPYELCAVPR
Summary of the method: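 CYP2D6 enzyme–substrate mix was held with compound for 10 min at room temperature, then NADPH regeneration solution was added and the reaction ran 1 h at room temperature. Luciferin product was detected by luminescence after 20 min with detection reagent.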

[5] = target: Cytochrome P450 2C19 (Homo sapiens) (UniProt P33261); experiment: Cytochrome P450 Family 2 Subfamily C Member 19 (CYP2C19) small molecule antagonists: luciferase reporter qHTS assay (AID 1671197); further: nearly all actives have a fitted effect of over 65% in size; further: potency means the concentration at half of the fitted maximal effect; on activity change, negative = inhibition: series mostly up to about 120 µM
Sequence of Cytochrome P450 2C19 (Homo sapiens) (P33261 whole entry, looked up): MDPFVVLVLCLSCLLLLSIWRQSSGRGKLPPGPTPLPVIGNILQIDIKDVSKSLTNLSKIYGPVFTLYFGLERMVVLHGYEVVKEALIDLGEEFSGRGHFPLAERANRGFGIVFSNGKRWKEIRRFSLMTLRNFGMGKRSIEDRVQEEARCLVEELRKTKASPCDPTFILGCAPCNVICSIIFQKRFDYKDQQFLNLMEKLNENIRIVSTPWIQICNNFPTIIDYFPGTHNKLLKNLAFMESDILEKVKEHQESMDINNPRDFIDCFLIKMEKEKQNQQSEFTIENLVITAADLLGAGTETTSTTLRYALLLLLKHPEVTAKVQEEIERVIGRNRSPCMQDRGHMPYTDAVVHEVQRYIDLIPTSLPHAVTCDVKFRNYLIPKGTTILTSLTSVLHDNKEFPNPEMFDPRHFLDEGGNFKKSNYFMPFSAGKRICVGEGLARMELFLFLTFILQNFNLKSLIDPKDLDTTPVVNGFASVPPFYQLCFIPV
Summary of the method: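 Light output is proportional to CYP2C19 activity: proluciferin substrate is converted to luciferin, then detected by a luciferin detection reagent that also stops the 1 h, 37C NADPH-driven reaction. Ketoconazole serves as positive control.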

[6] = target: Cytochrome P450 2C9 (Homo sapiens) (UniProt P11712); experiment: Cytochrome P450 Family 2 Subfamily C Member 9 (CYP2C9) small molecule antagonists: luciferase reporter qHTS assay (AID 1671198); further: nearly all actives have a fitted effect of over 50% in size; further: potency means the concentration at half of the fitted maximal effect; on activity change, negative = inhibition: series mostly up to about 120 µM
Sequence of Cytochrome P450 2C9 (Homo sapiens) (P11712 whole entry, looked up): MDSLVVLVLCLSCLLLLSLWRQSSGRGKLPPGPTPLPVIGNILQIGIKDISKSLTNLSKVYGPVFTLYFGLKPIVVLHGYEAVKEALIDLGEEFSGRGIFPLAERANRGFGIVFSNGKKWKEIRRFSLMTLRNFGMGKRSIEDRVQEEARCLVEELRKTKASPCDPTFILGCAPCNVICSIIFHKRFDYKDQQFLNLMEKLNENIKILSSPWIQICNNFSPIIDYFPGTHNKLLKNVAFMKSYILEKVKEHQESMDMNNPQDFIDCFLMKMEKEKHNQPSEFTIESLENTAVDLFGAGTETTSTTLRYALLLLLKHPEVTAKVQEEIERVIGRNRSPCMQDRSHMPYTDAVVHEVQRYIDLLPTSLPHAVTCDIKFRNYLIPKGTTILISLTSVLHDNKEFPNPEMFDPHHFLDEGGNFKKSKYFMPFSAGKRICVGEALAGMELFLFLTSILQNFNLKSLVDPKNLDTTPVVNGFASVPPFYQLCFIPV
Summary of the method: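 Enzyme-substrate mix preincubated with compound 10 min at room temperature; reaction started with NADPH regeneration solution, 1 h 37C. Luminescent luciferin product read after 20 min detection reagent.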

[7] = target: Cytochrome P450 1A2 (Homo sapiens) (UniProt P05177); experiment: Cytochrome P450 Family 1 Subfamily A Member 2 (CYP1A2) small molecule antagonists: luciferase reporter qHTS assay (AID 1671199); further: nearly all actives have a fitted effect of over 50% in size; further: potency means the concentration at half of the fitted maximal effect; on activity change, negative = inhibition: series mostly up to about 120 µM
Sequence of Cytochrome P450 1A2 (Homo sapiens) (P05177 whole entry, looked up): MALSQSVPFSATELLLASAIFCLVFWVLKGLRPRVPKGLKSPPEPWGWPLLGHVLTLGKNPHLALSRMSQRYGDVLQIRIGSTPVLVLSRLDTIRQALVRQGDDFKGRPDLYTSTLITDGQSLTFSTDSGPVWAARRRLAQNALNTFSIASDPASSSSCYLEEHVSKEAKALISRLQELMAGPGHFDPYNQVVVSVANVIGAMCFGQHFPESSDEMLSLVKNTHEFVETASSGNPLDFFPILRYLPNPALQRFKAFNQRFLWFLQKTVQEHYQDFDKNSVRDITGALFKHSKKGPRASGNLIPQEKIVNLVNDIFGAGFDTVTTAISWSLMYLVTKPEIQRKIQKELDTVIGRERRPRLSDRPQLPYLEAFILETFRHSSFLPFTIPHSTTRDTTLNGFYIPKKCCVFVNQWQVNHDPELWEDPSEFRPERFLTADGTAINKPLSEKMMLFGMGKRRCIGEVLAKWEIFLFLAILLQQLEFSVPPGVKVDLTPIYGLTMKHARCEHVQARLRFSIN
Summary of the method: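 Human CYP1A2 activity measured with a P450-Glo proluciferin substrate; compounds in DMSO preincubated 10 min at room temperature with enzyme-substrate mix, then NADPH regeneration system added for 1 h. Luciferin detection reagent, 20 min, luminescence read.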

[8] = target: Voltage-gated inwardly rectifying potassium channel KCNH2 (Homo sapiens) (UniProt Q12809); experiment: Human Ether-a-go-go-Related Gene (hERG) channel small molecule antagonists: fluorescence cell-based qHTS assay (AID 1671200); further: nearly all actives have a fitted effect of over 50% in size; further: potency means the concentration at half of the fitted maximal effect;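 on activity change, negative = inhibition: hERG-expressing U2OS cells given a thallium stimulus after FluxOR II dye loading; series mostly up to about 77 µM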
Sequence of Voltage-gated inwardly rectifying potassium channel KCNH2 (Homo sapiens) (Q12809 whole entry, looked up): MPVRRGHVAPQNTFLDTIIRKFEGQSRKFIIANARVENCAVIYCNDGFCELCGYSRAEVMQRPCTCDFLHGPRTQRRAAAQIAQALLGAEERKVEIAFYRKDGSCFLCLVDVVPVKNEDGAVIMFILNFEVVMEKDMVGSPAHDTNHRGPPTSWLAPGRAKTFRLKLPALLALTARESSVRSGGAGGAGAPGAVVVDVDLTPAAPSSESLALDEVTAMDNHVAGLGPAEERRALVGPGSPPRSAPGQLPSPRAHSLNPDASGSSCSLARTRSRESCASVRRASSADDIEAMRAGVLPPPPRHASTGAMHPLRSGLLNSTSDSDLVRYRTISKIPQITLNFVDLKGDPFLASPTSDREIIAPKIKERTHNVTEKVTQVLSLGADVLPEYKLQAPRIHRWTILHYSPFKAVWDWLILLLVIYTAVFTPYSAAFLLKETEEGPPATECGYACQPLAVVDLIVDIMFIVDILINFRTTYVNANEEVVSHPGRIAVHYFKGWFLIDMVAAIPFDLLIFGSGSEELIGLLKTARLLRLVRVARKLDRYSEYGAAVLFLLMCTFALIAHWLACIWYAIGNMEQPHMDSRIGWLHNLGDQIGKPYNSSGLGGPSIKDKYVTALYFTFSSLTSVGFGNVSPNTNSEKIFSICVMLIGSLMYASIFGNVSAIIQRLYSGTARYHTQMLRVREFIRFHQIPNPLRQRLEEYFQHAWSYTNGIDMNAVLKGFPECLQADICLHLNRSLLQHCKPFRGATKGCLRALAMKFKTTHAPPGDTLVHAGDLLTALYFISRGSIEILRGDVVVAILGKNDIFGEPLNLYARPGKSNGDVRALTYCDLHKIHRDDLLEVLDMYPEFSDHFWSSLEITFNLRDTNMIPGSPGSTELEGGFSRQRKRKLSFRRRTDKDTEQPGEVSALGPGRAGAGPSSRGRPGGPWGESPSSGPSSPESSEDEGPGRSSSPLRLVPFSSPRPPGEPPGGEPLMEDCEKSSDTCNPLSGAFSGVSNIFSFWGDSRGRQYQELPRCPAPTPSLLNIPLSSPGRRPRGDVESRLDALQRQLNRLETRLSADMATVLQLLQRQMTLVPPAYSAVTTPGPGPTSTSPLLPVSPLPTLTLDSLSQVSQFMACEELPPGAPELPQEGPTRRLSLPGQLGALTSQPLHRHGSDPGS
Summary of the method: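 hERG-U2OS cells plated overnight at 37 C, loaded with FluxOR II dye 1 h at RT in dark; after 10 min, thallium stimulus added. Fluorescence (480/540 nm) read kinetically for 2 min at 1 s intervals.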

[9] = target: Cytochrome P450 3A4 (Homo sapiens) (UniProt P08684); experiment: Cytochrome P450 Family 3 Subfamily A Member 4 (CYP3A4) small molecule antagonists: luciferase reporter qHTS assay (AID 1671201); further: nearly all actives have a fitted effect of over 50% in size; further: potency means the concentration at half of the fitted maximal effect; on activity change, negative = inhibition: series mostly up to about 120 µM
Sequence of Cytochrome P450 3A4 (Homo sapiens) (P08684 whole entry, looked up): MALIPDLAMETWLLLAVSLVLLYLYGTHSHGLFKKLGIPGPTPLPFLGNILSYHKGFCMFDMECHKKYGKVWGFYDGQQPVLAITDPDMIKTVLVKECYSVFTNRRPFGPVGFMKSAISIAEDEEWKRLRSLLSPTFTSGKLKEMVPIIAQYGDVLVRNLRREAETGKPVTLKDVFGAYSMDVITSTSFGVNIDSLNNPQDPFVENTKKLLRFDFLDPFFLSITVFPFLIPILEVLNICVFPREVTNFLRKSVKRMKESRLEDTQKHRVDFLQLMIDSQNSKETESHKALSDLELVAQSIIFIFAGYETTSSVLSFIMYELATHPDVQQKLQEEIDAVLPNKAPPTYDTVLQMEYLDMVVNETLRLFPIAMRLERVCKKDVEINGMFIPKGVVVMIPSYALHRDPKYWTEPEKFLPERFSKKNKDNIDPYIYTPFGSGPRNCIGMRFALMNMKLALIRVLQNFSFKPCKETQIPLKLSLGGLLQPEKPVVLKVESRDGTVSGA
Summary of the method: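 P450-Glo CYP3A4 luminescent assay: compounds preincubated 10 min at room temperature with enzyme and proluciferin substrate, NADPH regeneration added, 1 h room-temperature reaction, stopped with luciferin detection reagent; luminescence read after 20 min. Ketoconazole positive control.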
On the % scale 0 is the no-effect control and ±100 the full control effect.

O=C1CCCCC1Cl (centres undefined)
inactive: Potency [1] | Potency [2] | Potency [3] | Potency [4] | Potency [6] | Potency [8] | Potency [9]
active: Potency [5] 40.4 µM | Potency [7] 36 µM

CC(C)N(Cc1ccccc1)C(=O)C(C)(C)C
inactive: Potency [1] | Potency [2] | Potency [3] | Potency [4] | Potency [8] | Potency [9]
active: Potency [5] 20 µM | Potency [6] 35.6 µM

NCC1(CC(=O)O)CCCCC1
inactive: Potency [1] | Potency [2] | Potency [3] | Potency [4] | Potency [5] | Potency [6] | Potency [7] | Potency [8] | Potency [9]

CCCCCCC(=O)CCCCCC/C=C/C[C@@H](O)[C@H](O)[C@@](N)(CO)C(=O)O
inactive: activity change, negative = inhibition [1] 0.415% [at 23.6 µM] | activity change, negative = inhibition [2] -0.579% [at 23.8 µM] | activity change, negative = inhibition [3] -0.169% [at 23.6 µM] | activity change, negative = inhibition [4] -0.222% [at 23.6 µM] | activity change, negative = inhibition [5] 14.2% [at 23.6 µM] | activity change, negative = inhibition [6] 9.38% [at 23.6 µM] | activity change, negative = inhibition [7] -0.0703% [at 23.6 µM] | activity change, negative = inhibition [8] 0.803% [at 15.8 µM] | activity change, negative = inhibition [9] 24.6% [at 23.6 µM]

CC(Cc1ccccc1)NCCCCl (centres undefined)
inactive: Potency [1] | Potency [2] | Potency [3] | Potency [5] | Potency [6] | Potency [7]
active: Potency [4] 1.74 µM | Potency [8] 15.1 µM

CCNP(=S)(OC)O/C(C)=C/C(=O)OC(C)C (centres undefined)
active: Potency [4] 31.7 µM | Potency [5] 0.0894 µM | Potency [6] 0.633 µM | Potency [7] 2.52 µM | Potency [9] 1.26 µM
inactive: Potency [1] | Potency [2] | Potency [3]

CC(C)(O)C(Cl)(Cl)Cl
inactive: Potency [1] | Potency [2] | Potency [3] | Potency [4] | Potency [5] | Potency [6] | Potency [7] | Potency [8] | Potency [9]

CCN(CCO)CCn1c(Cc2ccccc2)nc2c1c(=O)n(C)c(=O)n2C
inactive: Potency [1] | Potency [2] | Potency [3] | Potency [4] | Potency [5] | Potency [6] | Potency [7] | Potency [8] | Potency [9]

O=[N+]([O-])CCO
inactive: Potency [1] | Potency [2] | Potency [3] | Potency [4] | Potency [5] | Potency [6] | Potency [7] | Potency [8] | Potency [9]

C=CCc1cc(OC)c2c(c1)OCO2
active: Potency [4] 23.5 µM | Potency [5] 59 µM | Potency [6] 37.2 µM | Potency [7] 1.87 µM | Potency [9] 4.69 µM
inactive: Potency [1] | Potency [2] | Potency [3] | Potency [8]

CN(C)CCc1c[nH]c2cccc(OP(=O)(O)O)c12
inactive: Potency [1] | Potency [2] | Potency [3] | Potency [4] | Potency [5] | Potency [6] | Potency [7] | Potency [8] | Potency [9]

CCCOC(=O)c1cncn1C(C)c1ccccc1 (centres undefined)
inactive: Potency [1] | Potency [2] | Potency [3] | Potency [4] | Potency [8]
active: Potency [5] 2.45 µM | Potency [6] 13.8 µM | Potency [7] 17.4 µM

O=C(Cl)C(Cl)Cl
inactive: Potency [1] | Potency [2] | Potency [3] | Potency [4] | Potency [5] | Potency [6] | Potency [8] | Potency [9]

CC(C)[N+](C)(CCC(C(N)=O)(c1ccccc1)c1ccccc1)C(C)C
active: Potency [4] 0.776 µM | Potency [6] 38.9 µM
inactive: Potency [1] | Potency [2] | Potency [3] | Potency [5] | Potency [8]

C=C(Cl)CSC(=S)N(CC)CC
inactive: Potency [1] | Potency [2] | Potency [3] | Potency [4]
active: Potency [5] 34.7 µM | Potency [6] 38.9 µM | Potency [8] 53.5 µM

O=C/C=C/c1ccco1
inactive: Potency [1] | Potency [2] | Potency [3] | Potency [4] | Potency [5] | Potency [6] | Potency [7] | Potency [8] | Potency [9]

CCC(C)C(C)(COC(N)=O)COC(N)=O (centres undefined)
inactive: Potency [1] | Potency [2] | Potency [3] | Potency [4] | Potency [5] | Potency [6] | Potency [7] | Potency [8] | Potency [9]

NC(=O)OCCCc1ccccc1
inactive: Potency [1] | Potency [2] | Potency [3] | Potency [4] | Potency [5] | Potency [6] | Potency [8] | Potency [9]

C=C(C)[C@H]1CN[C@H](C(=O)O)[C@H]1CC(=O)O
inactive: Potency [1] | Potency [2] | Potency [3] | Potency [4] | Potency [5] | Potency [6] | Potency [7] | Potency [8] | Potency [9]

CC(Cc1ccccc1)NCCn1cnc2c1c(=O)n(C)c(=O)n2C (centres undefined)
inactive: Potency [1] | Potency [2] | Potency [3] | Potency [6] | Potency [8]
active: Potency [4] 4.96 µM | Potency [5] 78.7 µM

CCC1(c2ccccc2)CCC(=O)NC1=O (centres undefined)
inactive: Potency [1] | Potency [2] | Potency [3] | Potency [4] | Potency [6] | Potency [7] | Potency [8] | Potency [9]
active: Potency [5] 38.9 µM

CCCC[N+](=O)[O-]
inactive: Potency [1] | Potency [2] | Potency [3] | Potency [4] | Potency [5] | Potency [6] | Potency [7] | Potency [8] | Potency [9]

C=CC1(C)OC(=O)N(c2cc(Cl)cc(Cl)c2)C1=O (centres undefined)
inactive: Potency [1] | Potency [2] | Potency [3] | Potency [4] | Potency [6]
active: Potency [5] 7.92 µM and 12.6 µM | Potency [7] 5.61 µM and 6.33 µM

CN(C)C1CCCCC1
inactive: Potency [1] | Potency [2] | Potency [3] | Potency [4] | Potency [5] | Potency [6] | Potency [8] | Potency [9]

CON(C)C(=O)Nc1ccc(Br)c(Cl)c1
active: Potency [5] 28.3 µM | Potency [6] 63.3 µM | Potency [7] 1.78 µM
inactive: Potency [1] | Potency [2] | Potency [3] | Potency [4] | Potency [8]

— PubChem BioAssay (Tox21)
